Compounds without any hit were thinned out: in the full panel of roughly 83,000, 20% have a hit.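 Cells were grown in 96-well plates and exposed to the test compound at a single concentration for 48 hours; results are reported as percent growth, with values below 10 considered active.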 Unmarked numbers belong to inactive results. The source made the active and inactive calls.
Tests used:
Experiment in all cases: NCI-60 one-dose screen, 48 h (100 = growth as untreated, 0 = no growth, -100 = all killed)
Details in all cases: 10 µM unless noted
NCI-H23 lung = system: NCI-H23 lung
NCI-H226 lung = system: NCI-H226 lung
NCI-H322M lung = system: NCI-H322M lung
HOP-62 NSCLC = system: HOP-62 NSCLC
NCI-H460 lung = system: NCI-H460 lung
HOP-92 NSCLC = system: HOP-92 NSCLC
NCI-H522 lung = system: NCI-H522 lung
A549/ATCC NSCLC = system: A549/ATCC NSCLC
786-0 renal = system: 786-0 renal
COLO 205 colon = system: COLO 205 colon

Structure (SMILES) | growth (NCI-H23 lung) | growth (NCI-H226 lung) | growth (NCI-H322M lung) | growth (HOP-62 NSCLC) | growth (NCI-H460 lung) | growth (HOP-92 NSCLC) | growth (NCI-H522 lung) | growth (A549/ATCC NSCLC) | growth (786-0 renal) | growth (COLO 205 colon)
COc1ccccc1/C=C(/C(=O)c1ccccc1)c1ccccc1 | 95.4% | 107% | 115% | 114% | 93.6% | 75.7% | 106% | 97.4% | 103% | 122%
CCOC(=O)/C=C/c1ccc(C(=O)OCC)[nH]1 | 72.3% | 89% | 57.4% | 76.7% | 14.3% | 53.8% | 54.4% | 40.3% | 90.2% | 16.2%
COc1cc(/C=C2\CN(C(=O)CCN3CCC(=NO)CC3)C/C(=C\c3cc(OC)c(OC)c(OC)c3)C2=O)cc(OC)c1OC | -21.9% (active) | -6.36% (active) | -89.2% (active) | -47.2% (active) | -64% (active) | -49.2% (active) | -74.7% (active) | 2.51% (active) | -38.6% (active) | -85.8% (active)
O=C(Nc1ccc(F)cc1)Nc1ccc(CCO)cc1 | 104% | 107% | 97.7% | 116% | 106% | 103% | 93.8% | 91.4% | 109% | 132%
CC/C=C\C[C@H](O)C/C=C1/C(=O)C=C[C@@H]1C/C=C\CCCC(=O)NC | -18.8% (active) | -41.1% (active) | 20.7% | -24.3% (active) | -49.9% (active) | 48.4% | -15.6% (active) | -36.7% (active) | -39.1% (active) | -25.2% (active)
CN(C)CCCC(=O)Nc1ccc(Cn2nnc3c2C(=O)c2nnn(Cc4ccc(NC(=O)CCCN(C)C)cc4)c2C3=O)cc1 | 2.08% (active) | 102% | 38.5% | 83.2% | 31% | 116% | 71.8% | 91.9% | 96.9% | -9.75% (active)
O=C(O)c1ccccc1Nc1cccc(S(F)(F)(F)(F)F)c1 | 96.8% | 88.9% | 101% | 88.4% | 102% | 96.1% | 61.9% | 84.2% | 110% | 104%
COc1ccc(CN2C(=O)/C(=C\c3cc(OC)c(OC)c(OC)c3)c3cc(OC)ccc32)cc1 | -44% (active) | -21.1% (active) | 8.29% (active) | 17.1% | -42.2% (active) | 37.6% | -70.1% (active) | 3.05% (active) | 9.78% (active) | -46.3% (active)
CCC(c1ccccc1)C(CC)c1ccc(O)c(O)c1 (stereo not given) | 89.5% | 97.4% | 96.1% | 124% | 107% | 83.6% | 85.2% | 98.6% | 98.9% | 125%
COCCOc1ccc(-c2nc3ccc(-c4nc5ccc(N6CCN(C)CC6)cc5[nH]4)cc3[nH]2)cc1 | -4.24% (active) | -8.04% (active) | 17% | 14.2% | 35.9% | 26.4% | -41.9% (active) | 67.9% | 26.8% | -10.9% (active)
CCCCCCCCCCCCCCCCNCCC[C@@H](C)[C@H]1CC[C@H]2[C@@H]3[C@H](OCCCN)C[C@@H]4C[C@H](OCCCN)CC[C@]4(C)[C@H]3C[C@H](OCCCN)[C@]12C | -39.7% (active) | -1.42% (active) | -76.8% (active) | -49.5% (active) | -45.5% (active) | -33.2% (active) | -43.6% (active) | -58% (active) | -43.1% (active) | -40.8% (active)
